This note sets out measurements from PubChem BioAssay (NCI).

About 83,000 compounds went through this panel and 20% of them were active in at least one assay; those are over-represented in the sample as a whole.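 The test compound was applied at a single concentration to cells in 96-well plates for 48 hours, and percent growth was recorded.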 Values without a mark were called inactive. The source made the active and inactive calls. How the source made its calls: active means growth percent below 10; inactive means the rest.

What all share (experiment): NCI-60 one-dose screen, 48 h (100 = growth as untreated, 0 = no growth, -100 = all killed)
What all share (settings): 10 µM

The subject of assay [1] is HCT-15 colon.
For assay [2], the system named is HT29 colon.
Assay [3] deals with SNB-75 CNS.
Assay [4] concerns SNB-19 CNS.
The subject of assay [5] is U251 CNS.
Assay [6] concerns PC-3 prostate.
Assay [7] has as its system SK-MEL-5 melanoma.
The test system of assay [8] is UACC-62 melanoma.
The test system of assay [9] is LOX IMVI melanoma.
Assay [10] deals with SK-MEL-28 melanoma.
The test system of assay [11] is SK-MEL-2 melanoma.
Assay [12] deals with EKVX NSCLC.
Assay [13] deals with SN12C renal.
Assay [14] has as its system UO-31 renal.
Assay [15] has as its system TK-10 renal.
Assay [16] has as its system ACHN renal.
Assay [17] concerns CAKI-1 renal.
Assay [18] deals with A498 renal.
For assay [19], the system named is CCRF-CEM leukemia.
The subject of assay [20] is MOLT-4 leukemia.

Consider `CCCCSc1nc(Nc2ccc(/C(C)=N/NC(N)=S)cc2)c(C#N)c(-c2ccc(F)cc2)n1`, for which the growth in assay [1] was 62.7%; in assay [2], 60.3%; in [3] it was 53.5%; in assay [4], 20.7%; in [5], 7.7% (active); in assay [6], 28.6%. Besides, the growth in assay [7] is 75%; in assay [8], 49.3%; in assay [9], 6.74% (active); in assay [10] it was 64%; in [11], 72.9%; in assay [12], 57.5%. The growth in assay [13] was 29.2%; in [14] it was 19.6%; in assay [15], 46%; in assay [16] it was 14.5%; in assay [17] it was 45.2%; in assay [18], 63.1%. Also, the growth in [19] was 55.3%; in [20], 63.6%.
With `CCCn1c(=O)c2[nH]c(-c3ccc(OCc4nc5ccccc5[nH]4)cc3)nc2n(CCC)c1=O`, the growth in [1] is 63.2%; in assay [2] it was 61.2%; in assay [3] it was 34.9%; in assay [4], 37.1%; in assay [5] it was 2.91% (active); in assay [6], 77.3%. Besides, the growth in [7] was 44.6%; in assay [8] it was 35.5%; in assay [9] it was -2.38% (active); in assay [10], 102%; in assay [11], 81.6%; in [12], 55.7%. The growth is 2.85% (active) in assay [13]; 35.7% in [14]; 17.4% in assay [15]; 32.4% in assay [16]; 39.1% in assay [17]; -10.5% (active) in assay [18]. For the same compound, the results for the growth in assay [19] and in assay [20] were 87.8% and 70.7%, respectively.
With `Cn1cc(/C=N/Nc2cccc(Cl)n2)c2ccccc21`, the growth in [1] is 28.2%; in assay [2], 44.1%; in assay [3], 70.7%; in assay [4], 76.9%; in assay [5], 56.2%; in [6], 58.4%. The growth in assay [7] is 71.7%; in assay [8], 67.7%; in assay [9], 50.1%; in assay [10] it was 104%; in assay [11], 87.5%; in assay [12], 57.9%. The growth in assay [13] is 69.6%; in assay [14] it was 40.7%; in [15], 113%; in assay [16], 71.4%; in assay [17], 66.9%; in assay [18], 101%. The growth in [19] is 48.2%; in assay [20], 32.9%.
`NS(=O)(=O)c1ccc(NC(=O)CSc2ccc(-c3ccc(Cl)cc3)nn2)c(Br)c1`: the growth in assay [1] is 54.1%; in assay [2] it was 64.7%; in assay [3] it was 42.3%; in [4], 27%; in assay [5], -25.6% (active); in [6], 35.7%. Further, the growth is 68.8% in assay [7]; 65.4% in assay [8]; 19.7% in [9]; 79.5% in assay [10]; 82.9% in [11]; 47.4% in assay [12]. Moreover, the growth in assay [13] was 39.1%; in assay [14], 91%; in assay [15], 94.6%; in assay [16], 24.7%; in assay [17] it was 67%; in assay [18], 0.192% (active). Further, the growth in assay [19] was 83.7%; in [20], 90.6%.
On to `CCCCOc1ccc(Nc2nc3ccccc3nc2Nc2ccc(OCCCC)cc2)cc1`, for which the growth in assay [1] was 64.4%; in assay [2], 73.7%; in assay [3], 89.5%; in assay [4] it was 84.1%; in assay [5] it was 67.3%; in [6], 59.7%. The growth in assay [7] was 96.3%; in [8], 90.6%; in [9], 102%; in assay [10] it was 109%; in assay [11], 99.5%; in assay [12], 82.2%. Also, the growth in assay [13] was 95.9%; in assay [14], 85.3%; in assay [15] it was 91.9%; in [16] it was 97.7%; in assay [17] it was 91.8%; in assay [18], 105%. In addition, the growth in assay [19] was 69.1%; in [20] it was 68.3%.
As for `O=C1c2ccccc2C(=O)c2c1c(C(=O)c1ccc(Cl)cc1)n1c2ccc2c3ccccc3ccc21`, the growth is 103% in assay [1]; 109% in assay [2]; 86.7% in assay [3]; 96.1% in assay [4]; 110% in [5]; 94.8% in assay [6]. The growth was 99.9% in assay [7]; 96.9% in assay [8]; 90.2% in [9]; 108% in [10]; 107% in assay [11]; 97.1% in assay [12]. Also, the growth in [13] is 103%; in [14], 69.8%; in assay [15] it was 108%; in assay [16], 82.1%; in assay [17], 92.5%; in [18], 144%. Also, the figures for the growth in assay [19] and in assay [20] were 102% and 107%, respectively.
As for `CC(=O)NS(=O)(=O)c1ccc(NC(=O)CSC2=NC(c3ccccc3)C(C(C)=O)=C(C)N2)cc1` (stereo not given), the growth in assay [1] is 101%; in [2], 114%; in assay [3], 99%; in assay [4], 104%; in [5], 116%; in assay [6], 110%. Further, the growth in [7] is 101%; in [8] it was 98.5%; in [9], 94.9%; in [10], 107%; in assay [11], 115%; in assay [12] it was 104%. The growth in [13] is 111%; in [14], 91.5%; in assay [15] it was 116%; in assay [16] it was 111%; in [17] it was 99.4%; in assay [18], 133%. For the same compound, the growth in assay [19] is 95.4%; in assay [20], 109%.
